The values that follow come from PubChem BioAssay (Tox21).

Where “and” joins values, the source holds several entries; their conditions need not be identical. Equal values may be shown once. Where a structure was tested more than once in an assay, its records may differ in their call. Calls of active or inactive are those of the source. Unless noted, the call rests on the fitted dose curve; in most records, active means well fitted curve in the direction sought with a large enough effect in the repeat runs; inconclusive means weak or mixed curves; inactive means no such curve, though single readings can be large; an effect the other way counts as inactive or inconclusive.

Assay [1] can be described thus: qHTS assay to identify small molecule antagonists of the glucocorticoid receptor (GR) signaling pathway - cell viability counter screen (AID 720693). Further: nearly all actives have a fitted effect of over 55% in size. Further: potency means the concentration at half of the fitted maximal effect.
Assay [2] is described as follows: qHTS assay for identifying genotoxic compounds that show differential cytotoxicity against isogenic chicken DT40 cell lines with known DNA damage response pathways - wild type cell line (AID 743012). Further: nearly all actives have a fitted effect of over 60% in size. Further: potency means the concentration at half of the fitted maximal effect. Summed up: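 Wild-type DT40 cells (300/well) exposed to compounds for 40 hours at 37 C/5% CO2. Viability read by CellTiter-Glo luminescence after 30 min at room temperature.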

Assay [3] in a line: qHTS assay for identifying genotoxic compounds that show differential cytotoxicity against isogenic chicken DT40 cell lines with known DNA damage response pathways - Rev3 mutant cell line (AID 743014). Further: nearly all actives have a fitted effect of over 55% in size. Further: potency means the concentration at half of the fitted maximal effect.
Assay [4] in a line: qHTS assay for identifying genotoxic compounds that show differential cytotoxicity against isogenic chicken DT40 cell lines with known DNA damage response pathways - Rad54/Ku70 mutant cell line (AID 743015). Further: nearly all actives have a fitted effect of over 60% in size. Further: potency means the concentration at half of the fitted maximal effect.
Assay [5] is described as follows: qHTS assay to identify small molecule antagonists of the androgen receptor (AR) signaling pathway - cell viability counter screen (AID 743033; further: nearly all actives have a fitted effect of over 45% in size; further: potency means the concentration at half of the fitted maximal effect).
The target of assay [6] is Androgen receptor (Homo sapiens) (UniProt P10275). Description: qHTS assay to identify small molecule antagonists of the androgen receptor (AR) signaling pathway (AID 743035; active means well fitted inhibition curve with a large enough effect in the signal ratio in the repeat runs, not every such curve was filed as active; inconclusive means weak or mixed curves, or effect the other way; inactive means no such curve, though single readings can be large or run the other way; the % refers to the signal ratio; further: potency means the concentration at half of the fitted maximal effect). Summed up:
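HEK293 cells stably carrying UAS-beta-lactamase reporter, 2,000/well, given compounds plus R1881 agonist and incubated 16 h at 37C. LiveBLAzer B/G FRET substrate then added for 2 h at room temperature before fluorescence reading.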
In general terms: Quantitative high-throughput screening tests each substance at several concentrations.

Assay [7] shares this target. Description: qHTS assay to identify small molecule agonists of the androgen receptor (AR) signaling pathway (AID 743036; active means well fitted activation curve with a large enough effect in the signal ratio in the repeat runs, with a control signal flat, not every such curve was filed as active; inconclusive means weak or mixed curves, or effect the other way; inactive means no such curve, though single readings can be large or run the other way; the % refers to the signal ratio). The method in brief: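 HEK293 cells stably carrying a UAS-driven beta-lactamase reporter (GeneBLAzer AR-UAS-bla-GripTite) were plated at 2,000 cells/well, rested 4 h at 37C, then exposed to compounds in DMSO for 16 h. LiveBLAzer B/G FRET substrate was added for 2 h at room temperature; fluorescence read.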

The target is the same in assay [8]. Description: qHTS assay to identify small molecule agonists of the androgen receptor (AR) signaling pathway using the MDA cell line (AID 743040; further: nearly all actives have a fitted effect of over 20% in size). The note with it: MDA-kb2 AR-luc cells, MMTV luciferase, 16 h, stronger effect = higher value. The method in brief:
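MDA-kb2 breast carcinoma cells carrying MMTV-luciferase (responsive to AR and GR), plated 5 h then treated 16 h with compounds at 37C, 0% CO2. Read-out was ONE-Glo luminescence after 30 min at room temperature.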

Assay [9] in a line: qHTS assay to identify small molecule antagonists of the androgen receptor (AR) signaling pathway using the MDA cell line - cell viability counter screen (AID 743041; further: nearly all actives have a fitted effect of over 45% in size; further: potency means the concentration at half of the fitted maximal effect). Summed up: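 MDA-kb2 AR-luc cells (MMTV-luciferase, AR/GR responsive) treated with compounds plus R1881 agonist for 16 h at 37C. CellTiter-Fluor added at 15.5 h; fluorescence read after 30 min in the same wells.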

The target in assay [10] is Androgen receptor (Homo sapiens) (UniProt P10275). Description: qHTS assay to identify small molecule antagonists of the androgen receptor (AR) signaling pathway using the MDA cell line (AID 743042; further: nearly all actives have a fitted effect of over 55% in size; further: potency means the concentration at half of the fitted maximal effect). Summed up: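 MDA-kb2 breast carcinoma cells carrying MMTV-luciferase (AR/GR responsive) were co-treated with compounds and the agonist R1881 for 16 h at 37C. Inhibition read as ONE-Glo luminescence; CellTiter-Fluor fluorescence measured in parallel for cytotoxicity.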
Sequence of Androgen receptor (Homo sapiens) (P10275 whole entry, looked up): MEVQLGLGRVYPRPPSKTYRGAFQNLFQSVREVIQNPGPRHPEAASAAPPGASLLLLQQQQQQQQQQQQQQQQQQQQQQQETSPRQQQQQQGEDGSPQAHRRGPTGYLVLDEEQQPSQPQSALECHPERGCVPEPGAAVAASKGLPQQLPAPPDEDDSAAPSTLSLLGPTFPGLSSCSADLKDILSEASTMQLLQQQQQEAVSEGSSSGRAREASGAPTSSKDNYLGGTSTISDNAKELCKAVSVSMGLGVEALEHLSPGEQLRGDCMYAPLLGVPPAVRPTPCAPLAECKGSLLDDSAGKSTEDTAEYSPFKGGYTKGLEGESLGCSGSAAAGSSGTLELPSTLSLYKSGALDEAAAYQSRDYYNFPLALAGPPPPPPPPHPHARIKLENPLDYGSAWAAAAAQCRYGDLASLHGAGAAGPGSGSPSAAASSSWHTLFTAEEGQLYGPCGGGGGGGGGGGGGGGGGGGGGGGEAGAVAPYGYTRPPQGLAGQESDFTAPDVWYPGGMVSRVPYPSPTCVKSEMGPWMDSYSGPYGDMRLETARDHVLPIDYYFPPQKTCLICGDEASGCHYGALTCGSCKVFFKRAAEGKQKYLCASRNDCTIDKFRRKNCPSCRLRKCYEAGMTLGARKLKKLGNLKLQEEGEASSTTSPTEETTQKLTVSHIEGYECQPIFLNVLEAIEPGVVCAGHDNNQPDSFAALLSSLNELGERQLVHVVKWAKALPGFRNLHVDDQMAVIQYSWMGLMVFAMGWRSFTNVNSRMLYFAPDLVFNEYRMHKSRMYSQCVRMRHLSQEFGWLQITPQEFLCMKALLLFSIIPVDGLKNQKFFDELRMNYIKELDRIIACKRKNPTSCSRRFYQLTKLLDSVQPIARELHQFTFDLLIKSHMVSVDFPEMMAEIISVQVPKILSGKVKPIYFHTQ

A short description of assay [11]: qHTS assay to identify small molecule antagonists of the thyroid receptor (TR) signaling pathway (AID 743065). Further: nearly all actives have a fitted effect of over 55% in size. Further: potency means the concentration at half of the fitted maximal effect. Summed up: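 GH3.TRE-Luc rat pituitary cells (two TREs driving luciferase) were dosed with compound, then stimulated with 1 nM T3 (final) for 23.5 h at 37 C. ONE-Glo luminescence was the read-out, with CellTiter-Fluor fluorescence as the cytotoxicity counter-screen.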

For assay [12], the system named is thyroid hormone receptor (rat, GH3 cells). Description: qHTS assay to identify small molecule agonists of the thyroid receptor (TR) signaling pathway (AID 743066; calls by dose curve).
The target in assay [13] is Estrogen receptor (Homo sapiens) (UniProt P03372). Description: qHTS assay to identify small molecule antagonists of the estrogen receptor alpha (ER-alpha) signaling pathway (AID 743069; active means well fitted curve in the direction sought with a large enough effect in the signal ratio in the repeat runs, not every such curve was filed as active; inconclusive means weak or mixed curves, or effect the other way; inactive means no such curve, though single readings can be large or run the other way; the % refers to the signal ratio; further: potency means the concentration at half of the fitted maximal effect). The method in brief: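 HEK293 ER-alpha-UAS-bla GripTite cells, held overnight in 2% charcoal-stripped FBS, 5,000 cells/well, preincubated 4 h, then compound plus 17beta-estradiol for 18 h at 37C. Beta-lactamase read by LiveBLAzer B/G FRET substrate, 2 h at room temperature.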
Sequence of Estrogen receptor (Homo sapiens) (P03372 whole entry, looked up): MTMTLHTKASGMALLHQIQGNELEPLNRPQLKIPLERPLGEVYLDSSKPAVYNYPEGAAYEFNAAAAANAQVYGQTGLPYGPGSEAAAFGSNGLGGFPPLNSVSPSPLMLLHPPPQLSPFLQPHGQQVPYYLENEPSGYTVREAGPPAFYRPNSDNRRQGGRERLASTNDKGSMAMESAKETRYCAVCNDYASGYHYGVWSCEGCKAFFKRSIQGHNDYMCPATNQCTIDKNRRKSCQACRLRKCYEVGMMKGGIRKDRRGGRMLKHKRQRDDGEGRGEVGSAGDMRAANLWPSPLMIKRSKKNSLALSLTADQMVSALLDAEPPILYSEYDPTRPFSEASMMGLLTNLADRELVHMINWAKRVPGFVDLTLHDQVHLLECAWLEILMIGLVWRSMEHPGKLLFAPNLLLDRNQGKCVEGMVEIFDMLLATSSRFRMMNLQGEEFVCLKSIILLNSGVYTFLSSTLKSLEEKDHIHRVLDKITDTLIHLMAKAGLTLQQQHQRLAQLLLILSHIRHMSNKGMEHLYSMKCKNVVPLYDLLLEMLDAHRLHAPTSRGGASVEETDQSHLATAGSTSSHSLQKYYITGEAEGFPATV

Assay [14] is described as follows: qHTS assay to identify small molecule antagonists of the estrogen receptor alpha (ER-alpha) signaling pathway - cell viability counter screen (AID 743074; calls by dose curve;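 further: HEK293 cells carrying ER-alpha-UAS-bla reporter stimulated with 17beta-estradiol; nearly all actives have a fitted effect of over 45% in size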).
Assay [15] concerns the target Estrogen receptor (Homo sapiens) (UniProt P03372). Description: qHTS assay to identify small molecule agonists of the estrogen receptor alpha (ER-alpha) signaling pathway (AID 743075; calls by dose curve; further: potency means the concentration at half of the fitted maximal effect).
For assay [16] the target is unchanged. Description: qHTS assay to identify small molecule agonists of the estrogen receptor alpha (ER-alpha) signaling pathway using the BG1 cell line (AID 743079). Further: nearly all actives have a fitted effect of over 20% in size. Further: potency means the concentration at half of the fitted maximal effect. The conditions noted are these: BG1Luc4E2 cells, ERE-luciferase agonist, 22 h; activation: at 70.3 µM (top of the series) unless noted.
Assay [17] is described as follows: qHTS assay to identify small molecule antagonists of the estrogen receptor alpha (ER-alpha) signaling pathway using the BG1 cell line (AID 743080; calls by dose curve;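 further: BG1 cells stimulated with 17beta-estradiol alongside compound; nearly all actives have a fitted effect of over 25% in size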; further: potency means the concentration at half of the fitted maximal effect). Summed up:
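BG1-Luc-4E2 cells (endogenous full-length ER-alpha, stable 4×ERE-luciferase) were starved 5 days in phenol-red-free medium with 10% charcoal-stripped FBS, plated 24 h, then given compound plus 17beta-estradiol for 21.5 h at 37 C; ONE-Glo luminescence read after 30 min.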

The nature of assay [18]: qHTS assay to identify small molecule antagonists of the estrogen receptor alpha (ER-alpha) signaling pathway using the BG1 cell line - cell viability counter screen (AID 743081).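 Further: compound given together with 17beta-estradiol as the ER stimulus; nearly all actives have a fitted effect of over 45% in size.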 Further: potency means the concentration at half of the fitted maximal effect.
Another assay concerns the target Aromatase (Homo sapiens) (UniProt P11511). Description: qHTS assay to identify aromatase inhibitors (AID 743083). Further: nearly all actives have a fitted effect of over 55% in size. Further: potency means the concentration at half of the fitted maximal effect.
Assay [19] in a line: qHTS assay to identify small molecule antagonists of the thyroid receptor (TR) signaling pathway - cell viability counter screen (AID 743064). Further: nearly all actives have a fitted effect of over 50% in size. Further: potency means the concentration at half of the fitted maximal effect. The method in brief:
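GH3.TRE-Luc rat pituitary cells carrying a TRE-luciferase reporter were treated with compound plus 1 nM T3 (final) for 23.5 h at 37 °C. Viability was then read in the same wells by CellTiter-Fluor fluorescence after a further 30 min.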
On the % scale 0 is the no-effect control and ±100 the full control effect.

Sequence of Aromatase (Homo sapiens) (P11511 whole entry, looked up): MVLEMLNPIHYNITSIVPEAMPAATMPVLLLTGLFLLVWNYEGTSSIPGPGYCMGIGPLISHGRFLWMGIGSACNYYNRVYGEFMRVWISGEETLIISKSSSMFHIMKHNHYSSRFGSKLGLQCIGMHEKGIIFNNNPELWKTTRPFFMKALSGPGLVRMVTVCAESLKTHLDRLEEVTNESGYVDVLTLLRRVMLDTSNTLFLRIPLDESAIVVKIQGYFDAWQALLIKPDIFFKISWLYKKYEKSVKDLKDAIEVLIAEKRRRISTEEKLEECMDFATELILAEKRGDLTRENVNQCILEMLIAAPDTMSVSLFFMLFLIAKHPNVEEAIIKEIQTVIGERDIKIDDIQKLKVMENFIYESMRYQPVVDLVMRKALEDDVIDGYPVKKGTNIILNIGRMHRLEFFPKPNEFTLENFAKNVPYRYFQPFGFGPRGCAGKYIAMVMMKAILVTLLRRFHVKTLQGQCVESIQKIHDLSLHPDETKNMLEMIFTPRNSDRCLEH

For `CC(C)(c1ccc(OCC2CO2)cc1)c1ccc(OCC2CO2)cc1` (stereo not given), the Potency result in [1], in [5], in [6], in assay [7], in assay [9] and in assay [10] was “inactive” throughout. Further, the Potency result in assay [12], in [13], in assay [14], in assay [15], in [16] and in assay [17] was “inactive” throughout. Further, the Potency entry (in assay [18]; in the assay with Aromatase (Homo sapiens)) was “inactive” throughout. For the same molecule, the Potency is 24.3 µM (active) in assay [2]; 2.47 µM (active) and 3.06 µM (active) in assay [3]; 55.2 µM (active) and 27.3 µM (active) in assay [4]; 55.2 µM (active) and 54.5 µM (active) in assay [11]. Besides, the activity change in assay [8] (at 70.3 µM (top of the series)) was -0.897% (inactive); in assay [8] (at 95 µM (top of the series)) it was -0.522% (inactive).

On to `N#Cc1nn(-c2c(Cl)cc(C(F)(F)F)cc2Cl)c(N)c1S(=O)C(F)(F)F` (stereo not given), for which the Potency result in assay [1], in [7], in assay [12], in assay [14], in assay [15] and in assay [18] was “inactive” in each case. The Potency is 8.41 µM (active) and 2.75 µM (active) in [2]; 10.6 µM (active) and 3.88 µM (active) in [3]; 9.44 µM (active) and 1.94 µM (active) in assay [4]; 15.6 µM (active) in assay [5]; 23.9 µM (active) in assay [6]; 17.3 µM (active) in [10]. In addition, the Potency is 29.8 µM (active) and 61.5 µM (active) in [19]; 26.6 µM (active) and 19.4 µM (active) in assay [11]; 17.5 µM [inconclusive] (active) in [13]; 7.5 µM (active) and 24.5 µM (active) in assay [17]; 33.5 µM (active) and 19.4 µM (active) with Aromatase (Homo sapiens). Besides, the results for the activity change in [8] (at 70.3 µM (top of the series)) and in assay [8] (at 95 µM (top of the series)) were -9.74% (inactive) and -12% (inactive), respectively.

Turning to `Clc1cccc(Cl)c1`, the Potency entry in assay [1], in assay [2], in assay [3], in [4], in [5] and in assay [9] was “inactive” in each case. The Potency entry (in assay [19]; in assay [11]; in [12]; in [14]; in [18]; in the assay with Aromatase (Homo sapiens)) was “inactive” each time.

For `CCCCOCC1CO1` (stereo not given), the Potency result in assay [1], in [2], in assay [3], in assay [4], in assay [5] and in [9] was “inactive” throughout. In addition, the Potency result in assay [19], in assay [11], in assay [12], in [13], in [14] and in assay [15] was “inactive” each time. Further, the Potency entry (in assay [16]; in assay [17]; in assay [18]; with Aromatase (Homo sapiens)) was “inactive” in each case.

Regarding `CCOP(=S)(OCC)OP(=S)(OCC)OCC`, the Potency entry in [1], in assay [2], in assay [3], in assay [4], in assay [5] and in assay [6] was “inactive” each time. For the same molecule, the Potency result in assay [7], in assay [10], in assay [19], in assay [11], in assay [12] and in [14] was “inactive” each time. The Potency result (in [18]; in the assay with Aromatase (Homo sapiens)) was “inactive” each time. The activity change in assay [8] (at 70.3 µM (top of the series)) was -0.0098% (inactive).

As for `O=[N+]([O-])c1ccc(Nc2ccccc2)cc1`, the Potency was 43.6 µM (active) in assay [1]; 15.4 µM (active) in [2]; 54.9 µM (active) and 13.7 µM (active) in [3]; 30.9 µM (active) and 10.9 µM (active) in assay [4]; 38.9 µM (active) in [5]; 61.6 µM (active) and 61.1 µM (active) in assay [9]. The Potency in assay [19] was 48.6 µM (active); in assay [11], 48.9 µM (active) and 30.6 µM (active); in assay [18], 48.9 µM (active) and 27.3 µM (active); with Aromatase (Homo sapiens) it was 30.6 µM (active). Also, the Potency result in assay [12] and in assay [15] was “inactive” each time.

Turning to `CC(C)(c1ccccc1)c1ccc(O)cc1`, the Potency entry in assay [1], in [9], in assay [12], in assay [14] and in assay [18] was “inactive” throughout. Besides, the Potency in assay [2] was 21.7 µM (active); in assay [3], 60.6 µM (active) and 17.2 µM (active); in assay [4], 13.7 µM (active); in assay [5], 38.6 µM (active) and 49 µM (active); in [19] it was 48.2 µM (active) and 61.1 µM (active); in assay [13], 24.3 µM [inhibitor] (active). Moreover, the Potency in [15] is 4.33 µM [inconclusive] (active) and 3.89 µM [inconclusive] (active); in [16], 1.08 µM (active) and 686 nM (active); with Aromatase (Homo sapiens), 30.4 µM (active) and 30.6 µM (active).

Consider `COc1ccc(O)c(C(C)(C)C)c1`, for which the Potency entry in assay [1], in assay [2], in assay [3], in assay [4], in [5] and in assay [9] was “inactive” each time. Also, the Potency result in assay [19], in assay [12], in [13], in [14], in assay [15] and in assay [16] was “inactive” each time. Besides, the Potency result (in [17]; in assay [18]; in the assay with Aromatase (Homo sapiens)) was “inactive” throughout.

Turning to `N#CC(c1ccccc1)c1ccccc1`, the Potency entry in assay [1], in [2], in assay [3], in assay [4], in assay [5] and in assay [9] was “inactive” in each case. Further, the Potency result (in assay [19]; in assay [12]; in assay [14]; in assay [18]; with Aromatase (Homo sapiens)) was “inactive” each time.

Turning to `C[N+](C)(C)CC(=O)O`, the Potency entry in [1], in [2], in [3], in [4], in assay [5] and in assay [9] was “inactive” each time. Besides, the Potency result in assay [19], in [12], in assay [13], in [14], in assay [15] and in [16] was “inactive” in each case. Moreover, the Potency entry (in assay [17]; in assay [18]; with Aromatase (Homo sapiens)) was “inactive” throughout.

As for `O=NN(c1ccccc1)c1ccccc1`, the Potency result in assay [1], in assay [2], in assay [3], in assay [4], in assay [5] and in assay [9] was “inactive” in each case. In addition, the Potency result in assay [19], in assay [11], in assay [12], in assay [13], in [14] and in assay [17] was “inactive” each time. The Potency entry (in assay [18]; with Aromatase (Homo sapiens)) was “inactive” throughout. Also, the Potency in assay [15] is 53.7 µM [inconclusive] (active) and inactive; in assay [16], 47.4 µM (active).
